High-throughput results deposited in PubChem BioAssay by several laboratories.
Only some compounds are listed: those with a hit (about 1.3% of all), similar ones and a draw of the others.
EBV gp42 block: Epstein-Barr virus gp42 inhibitors, primary screen, biochemical, uHTS, fluorescence polarization; Glycoprotein 42 (Epstein-Barr virus (strain AG876)), Q1HVG2; Fluorescence polarization binding assay, mP read-out; inhibition, % (tested at 21.74 µM); 0.42% of 220,000 active; in the data active = inhibition above about 50%
MEX-5 binding: MEX-5 zinc finger RNA-binding disruptors – biochemical, C. elegans, fluorescence polarization, MLPCN library, primary screen. Zinc finger protein mex-5 (Caenorhabditis elegans), Q9XUB2. MEX-5/FITC-TCR2 RNA binding; stronger effect = lower value. activity score (negative = inhibition of binding), % at 10 µM. 0.38% of 300,000 active. AID 1832, 2009;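 active = inhibition past about -25% in most replicates, and total fluorescence under double the plate's negative control median, limit read from the data; inconclusive = replicates evenly split on the limit, or fluorescence at least double controls; inactive = too little inhibition in most replicates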;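 also: 0% = DMSO and -100% = 5 µM competing unlabeled TCR2 RNA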
eLon inh: inhibitors of E. coli Lon protease, primary screen, biochemical, fluorescence polarization | P0A9M0 | purified E. coli Lon protease | inhibition, % at 7.94 µM | 0.42% of 360,000 active | AID 602123, 2011; in the data active = inhibition above about 13%, passing the limit was not always enough;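 also: 0% = enzyme with probe and DMSO and 100% = no enzyme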
Target sequence (P0A9M0 whole entry, looked up): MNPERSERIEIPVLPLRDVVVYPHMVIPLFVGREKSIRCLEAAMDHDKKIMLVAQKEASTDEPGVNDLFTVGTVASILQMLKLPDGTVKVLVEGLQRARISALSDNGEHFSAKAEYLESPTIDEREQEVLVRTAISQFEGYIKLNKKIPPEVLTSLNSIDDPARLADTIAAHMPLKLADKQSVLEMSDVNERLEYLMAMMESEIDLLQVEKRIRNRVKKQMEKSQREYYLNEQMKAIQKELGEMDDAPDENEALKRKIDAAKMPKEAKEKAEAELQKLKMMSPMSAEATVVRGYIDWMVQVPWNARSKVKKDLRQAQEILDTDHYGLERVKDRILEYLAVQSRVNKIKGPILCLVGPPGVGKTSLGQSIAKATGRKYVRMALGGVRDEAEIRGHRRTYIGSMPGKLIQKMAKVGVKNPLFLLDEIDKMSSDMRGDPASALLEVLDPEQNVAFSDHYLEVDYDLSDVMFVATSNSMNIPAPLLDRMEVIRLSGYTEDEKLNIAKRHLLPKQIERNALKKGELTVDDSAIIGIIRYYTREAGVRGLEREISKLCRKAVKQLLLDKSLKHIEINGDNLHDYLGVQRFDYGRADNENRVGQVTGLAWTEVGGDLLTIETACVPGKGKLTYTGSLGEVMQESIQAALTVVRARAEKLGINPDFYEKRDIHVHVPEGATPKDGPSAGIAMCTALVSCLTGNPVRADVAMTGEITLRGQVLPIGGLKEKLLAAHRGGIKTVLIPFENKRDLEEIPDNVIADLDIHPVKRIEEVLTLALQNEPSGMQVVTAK
GLD-1 RNA inh: GLD-1/TGE RNA complex disruptors, primary screen, biochemical, fluorescence polarization. Female germline-specific tumor suppressor gld-1 (Caenorhabditis elegans), Q17339. purified GLD-1 + fluorescein TGE RNA. inhibition, % at 5.96 µM. 0.44% of 320,000 active. AID 2280, 2010;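 active = percent inhibition above a per-plate cutoff, the plate mean of test compounds plus 3 SD, cut at about 30% in these data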;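 also: 0% = DMSO wells with GLD-1 and probe and 100% = wells lacking GLD-1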
Bcl-xL primary: inhibitors of human Bcl-xL, primary screen, biochemical, fluorescence polarization, HTS. inhibition, % at 10.9 µM. 0.7% of 320,000 active. Bcl-2-like protein 1 (Homo sapiens), Q07817. AID 2129, 2009. GST-Bcl-xL / FITC-Bim BH3 peptide fluorescence polarization;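 active = inhibition above the mean of all tested compounds plus 3 SD, cutoff set per campaign, cut at about 30% in these data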;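 also: 0% = DMSO wells and 100% = unlabeled Bim-BH3 peptide competitor; inhibitors lower millipolarization by displacing the labeled peptide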
eLon confirm: E. coli Lon protease inhibitor retest, confirmation, biochemical, fluorescence polarization | shares compounds with eLon inh | purified E. coli Lon | inhibition, % at 7.94 µM | 31% of 1,400 active; in the data active = inhibition above about 16%;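 also: 0% = enzyme with probe and DMSO and 100% = no enzyme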
* = called active by the depositor; i = inactive; ? = inconclusive; · = no result given; + = active, no number.

SMILES	EBV gp42 block	MEX-5 binding	eLon inh	GLD-1 RNA inh	Bcl-xL primary	eLon confirm
COc1ccc(N2C(=O)c3cccc4c(N(C)CCO)ccc(c34)C2=O)cc1	·	?	67*	·	·	22*
COc1ccccc1CCNC(=O)c1cc(COc2cccc(C(F)(F)F)c2)on1	·	-1	-7	2	3	·
Nc1nc(N)nc(-c2cc(O)ccc2O)n1	·	·	9	10	13	·
C[C@H](c1ccccc1)N1C[C@H](COCc2ccccc2)Oc2cc(N3CC[C@@H](O)C3)ccc2S1(=O)=O	·	·	-3	·	·	·
COc1ccc(NS(=O)(=O)c2ccc(F)c(Cl)c2)cn1	·	-13	58*	99*	103*	-11
C[C@H](CO)N1C[C@H](C)[C@@H](CN(C)S(=O)(=O)c2ccccc2)Oc2c(NC(=O)CCC(F)(F)F)cccc2C1=O	·	·	8	-1	·	·
COc1cccc(NC(=S)N2CCN(c3ccccn3)CC2)c1	-14	1	+	-5	0	-3
COc1ccc(-c2onc3ccc(Br)cc23)cc1	127*	-13	39*	97*	113*	86*
N#Cc1ccc(NN=Nc2ccccc2C#N)cc1	·	·	-5	·	·	·
COc1ccc(-c2cccc(-c3cc(=O)oc4ccc(C(C)(C)C)cc34)c2)cc1	·	·	4	·	·	·
COc1ccccc1C(=O)OCC(=O)Nc1cccc(S(=O)(=O)N2CCCC2)c1	·	·	9	·	·	·
Cc1ccc(CNC(=O)CSc2ccsc2[N+](=O)[O-])cc1	4	1	2	5	6	·
COC(=O)CCCC1=CC2=C(c3ccccc3)C(=O)C(C)(OC(=O)C3CCCC3)C(=O)C2=CN1CCN1CCOCC1 (configuration not stated)	-9	-6	84*	90*	120*	24*
COC(=O)CCC(C)C1CCC2C3C(OC(C)=O)CC4CC(O)CCC4(C)C3CC(O)C12C (configuration not stated)	·	·	6	·	·	·
Cn1c(=O)c2c(ncn2CC(=O)OCC(=O)NCc2ccccc2Cl)n(C)c1=O	-13	-2	-1	-3	4	·
COc1cc(-c2cc3nc(NCc4ccco4)ccn3n2)cc(OC)c1OC	·	·	-8	·	·	·
CCOC(=O)c1c(C)oc2c1c(C=NCc1ccccn1)c(O)c1ccccc12	3	·	124*	·	·	135*
CCC(C)n1c(=N)c(C#N)cc2c(=O)n3cccc(C)c3nc21 (configuration not stated)	-18	?	1	0	5	·
Nc1c2ccccc2nc2ccccc12	-11	1	-1	5	3	·
Cc1cc(=O)cc(C)n1-c1ccc2c(c1)nc(C)n2-c1ccccc1	·	2	1	-2	2	·
O=C1c2sccc2-c2cccc3cccc1c23	·	·	54*	·	·	30*
COc1cc(OC)cc(C(=O)N[C@H](C(=O)NC2=NCCS2)C(C)C)c1	·	·	4	-2	·	·
COc1cccc(C(=O)CN2C(=O)C(C)(C)Oc3ccc(C(=O)N4CCOCC4)cc32)c1	·	2	128*	2	0	-5
CC1CCCCN1CCNC(=O)c1cnn2ccccc12 (configuration not stated)	-16	-4	14*	2	5	-36
CN1CCS/C1=C\C=C1/SC(=S)N(CC(=O)O)C1=O	-294	?	i	·	·	·
SMILES	EBV gp42 block	MEX-5 binding	eLon inh	GLD-1 RNA inh	Bcl-xL primary	eLon confirm
COc1ccc(Cl)cc1N(CC(=O)Nc1ccccc1C(=O)N1CCCC1)S(C)(=O)=O	·	-2	18*	-2	3	-6
Oc1cccc(Nc2c3ccccc3nc3ccccc23)c1	·	-1	16	11	13	·
CCCc1nnc(SCC(=O)O)n1CC	2	0	4	3	4	·
CN1CC=C2C(C#N)=C(N)C(C#N)(C#N)[C@H](c3cccc(Cl)c3)C2C1 (some centres not stated)	58*	-59*	23*	79*	104*	17*
CCOc1cc(N2CCOCC2)c(OCC)cc1NC(=O)c1nn(CC)c(=O)c2ccccc12	·	·	-5	5	-2	·
Nc1ccc2cc3[nH]c4cc(N)ccc4c3nc2c1	·	·	+	·	·	146*
CCOC(=O)c1c(C)oc2c1c(C=NCC1CCCO1)c(O)c1ccccc12 (configuration not stated)	-20	·	29	·	·	·
Nc1ccccc1C(=O)NC12CC3CC(CC(C3)C1)C2	·	-2	-7	2	-4	·
CN(C)S(=O)(=O)c1ccc(Cl)c(C(=O)NNC(=O)Cc2nc3ccccc3n2C)c1	·	·	+	13	2	3
O=C(Nc1ccc(N2CCOCC2)cc1)c1ccc2nc(-c3ccco3)c(-c3ccco3)nc2c1	-5	-1	-8	4	0	·
COCc1ccc(C(=O)NC2CCCc3c2cnn3-c2ccc(C)c(C)c2)o1 (configuration not stated)	·	3	1	5	4	·
Oc1c(N=Nc2ccc(F)cc2)ccc2ccccc12	·	3	-2	6	7	·
CC[C@@]1(O)C(=O)OCc2c1cc1n(c2=O)Cc2cc3c(CN(C)C)c(O)ccc3nc2-1	·	?	+	+	+	+
COC(=O)c1ccsc1NC(=O)CSc1nnnn1-c1ccccc1SC	-14	1	20*	4	2	1
Cc1cc(Cl)ccc1OC(C)C(=O)NN=C1CCCCCC1 (configuration not stated)	·	1	21*	7	1	-5
CC(C)C(=O)NNS(=O)(=O)c1ccccc1[N+](=O)[O-]	-8	1	15*	1	4	3
COc1ccc2noc3c2c1C(=O)c1ccccc1-3	·	?	+	91*	116*	116*
CCN(CC)CCNC(=O)c1cn(CC)c2cc(N3CCN(C)CC3)c(F)cc2c1=O	·	1	-5	-5	0	·
COCCn1c(SCC(=O)NC(=O)Cc2ccccc2)nc2ccccc2c1=O	·	·	13	5	0	·
O=C(CC12CC3CC(CC(Br)(C3)C1)C2)Nc1cccc(S(=O)(=O)NC2=NCCC2)c1	6	1	16*	-3	-4	2
Cc1c(Br)cccc1NC(=O)C1(C)CCN1Cc1ccc(OC(C)C)cc1 (configuration not stated)	·	·	-5	·	·	·
Cc1cc(NS(=O)(=O)c2ccccc2)ccc1NS(=O)(=O)c1ccccc1	·	·	4	·	·	·
COc1cc(CNC(=O)Nc2cccn3nc(COCCO)nc23)cc(OC)c1OC	·	·	3	·	·	·
O=C1c2cccc3c(N4CCCCC4)ccc(c23)C(=O)N1CCO	-1	-26*	126*	-3	49*	-76
